Results on ten compounds are retold here after PubChem BioAssay AID434973 (Sanford-Burnham Center for Chemical Genomics, 2010).

The structures appear in SMILES notation. Among all 330,000 compounds or so, about 4,900 (1.5%) were called active.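 Rule for the calls: active = inhibition above about 50% at the single test dose (limit read from the data); inactive = the rest.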 What follows is part of a selection rich in actives, with near analogues and random picks from the rest.

This test has as its target Sentrin-specific protease 7 (Homo sapiens) (UniProt Q9BQF6). In words: SENP7 protease inhibitors, primary screen, biochemical, luminescence, uHTS (AID 434973).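 Note: plate controls were DMSO with enzyme for no effect and no enzyme buffer wells for full effect.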 The note with it: recombinant SENP7, Z-RLRGG-aminoluciferin luminescence, 40 min; at 5 µM; stronger effect = higher value.
In general, inhibition refers to the drop in the measured response relative to a control, in per cent. For the compound `COc1ccc(N=Cc2c(O)n(C)c(=O)[nH]c2=O)cc1`, the inhibition was 22.6% (inactive).

Consider `CCOC(=O)c1c(N)n(CCN2CCOCC2)c2nc3ccccc3nc12`, for which the inhibition was 0.976% (inactive).

As for `COc1cc(Cn2c(N)c(C(=O)NCc3ccco3)c3nc4ccccc4nc32)cc(OC)c1OC`, the inhibition was 80.7% (active).

As to `COc1cccc(-c2nc3ccc(N4CCN(C)CC4)cc3[nH]2)c1`, the inhibition was 57.6% (active).

For the compound `Cc1ccc(C)c(NC2=NCCCS2)c1`, the inhibition was 5.92% (inactive).

Consider `CCOC(=O)c1c(N)n(Cc2ccccc2)c2nc3ccccc3nc12`, for which the inhibition was 13% (inactive).

Turning to `NCC(O)c1ccc(O)cc1` (stereo not given), the inhibition was -7.28% (inactive).

Take `Cc1nc2ccc(N3CCN(C)CC3)cc2nc1C`: the inhibition was -4.82% (inactive).

In the case of `CN1CCN(c2cc(N3CCNCC3)ccc2[N+](=O)[O-])CC1`, the inhibition is 6.98% (inactive).

For `CCOC(=O)C(O)(c1ccc(N)c(OC)c1)C(F)(F)F` (stereo not given), the inhibition is 3.48% (inactive).
